An excerpt weighted towards active compounds, which were near 5.3% of everything screened.
IMPase cell inh: qHTS Assay for Identifying the Cell-Membrane Permeable IMPase Inhibitors; Inositol monophosphatase 1 (Rattus norvegicus), P97697; CHO-M1 cells, IP1 accumulation, HTRF TR-FRET ratio; inhibition (IP1 accumulation), % at 46.1 µM; 120,000 tested, under 10 active; AID 901, 2007; active = well fitted curve in the direction sought with a large enough effect in the signal ratio, not every such curve was filed as active; inconclusive = small, poorly fitted or top-dose-only effect, or a change in a side signal; inactive = no such curve, though single readings can be large or run the other way; the % refers to the signal ratio;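 also: cells stimulated with carbachol in lithium chloride buffer; higher means more IMPase inhibition seen as more IP1 and lower FRET ratio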
Target sequence (P97697 whole entry, looked up): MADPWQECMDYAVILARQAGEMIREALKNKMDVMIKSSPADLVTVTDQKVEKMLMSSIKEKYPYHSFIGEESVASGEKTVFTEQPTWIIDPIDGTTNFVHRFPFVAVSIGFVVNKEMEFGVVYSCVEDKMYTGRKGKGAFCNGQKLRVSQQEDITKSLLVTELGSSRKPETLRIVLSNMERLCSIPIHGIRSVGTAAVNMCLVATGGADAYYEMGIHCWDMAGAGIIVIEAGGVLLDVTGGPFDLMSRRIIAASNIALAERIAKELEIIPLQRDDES
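Elevated IP1 in lysates lowers TR-FRET signal (665/620 ratio and 620 channel reported). Cells were CHO-M1, given carbachol (50 uM as added) plus 50mM LiCl, pH 7.4, 30 min, 37C; compounds titrated up to 46 uM; AC50 by Hill equation.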
IMPase Li inh: qHTS Assay for Identifying the Cell-Membrane Permeable IMPase Inhibitors: Potentiation with Lithium | CHO-M1 cells, IP1 TR-FRET (IP-One), carbachol + lithium | Potency, µM (titrated, usually from 59.4 µM), hits mostly inhibitors | 210,000 tested, 0.35% active;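 also: IP1 builds up when IMPase is blocked and the TR-FRET signal falls; nearly all actives have a fitted effect of over 50% in size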
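Readout is a homogeneous TR-FRET IP1 immunoassay (Ex 320, Em 665 and 620), where raised cytosolic IP1 lowers signal. Cells were CHO-M1 treated 30 min at 37C with test compounds plus a little lithium; AC50 values came from Hill-equation fitting.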
ALOX15B inhib: qHTS Assay for Inhibitors of 15-hLO-2 (15-human lipoxygenase 2). Potency, µM (top dose mostly 57.1 µM), usual class: inhibitors. Polyunsaturated fatty acid lipoxygenase ALOX15B (Homo sapiens), O15296. purified 15hLO-2, xylenol orange hydroperoxide absorbance. AID 881, 2007. 110,000 tested, 0.56% active; also: nearly all actives have a fitted effect of over 60% in size
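Read-out: hydroperoxide product oxidises ferrous iron, measured as xylenol orange complex via the 573-to-405 nm absorbance ratio after 30 min. Reaction: 50 nM enzyme, 15 min compound preincubation, 45 uM arachidonic acid, 90 min RT, Hepes pH 7.5 with Triton X-100.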
PNC inhibitor: High Content Assay for Compounds that inhibit the Assembly of the Perinucleolar Compartment; PC3M PTB-GFP, PNC prevalence imaging, 16 h; active compounds read low; 140,000 tested, 3.1% active; activity change (PNC), negative = inhibition, % at 10 µM;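 active = readout at or below -70, meaning at least 70% loss of cells showing the perinucleolar compartment, a nuclear body marking cancer cells; inconclusive = readout between -30 and a set limit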
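Read-out is percentage of cells bearing a perinucleolar compartment, from automated 20x imaging of fixed, Hoechst-stained PC3M PTB-GFP cells. Cells were seeded 4 h, then exposed 16 h to compound (23 nl of library stock) in duplicate plates.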
HPGD block: qHTS Assay for Inhibitors of HPGD (15-Hydroxyprostaglandin Dehydrogenase); 150,000 tested, 4.3% active; Potency, µM, usual class: inhibitors; AID 894, 2007; purified HPGD, NADH fluorescence kinetic, PGE2 substrate; active = well fitted inhibition curve with a large enough effect, not every such curve was filed as active; inconclusive = small, poorly fitted or top-dose-only effect, or another doubt; inactive = no such curve, though single readings can be large or run the other way
Target sequence (P15428 whole entry, looked up): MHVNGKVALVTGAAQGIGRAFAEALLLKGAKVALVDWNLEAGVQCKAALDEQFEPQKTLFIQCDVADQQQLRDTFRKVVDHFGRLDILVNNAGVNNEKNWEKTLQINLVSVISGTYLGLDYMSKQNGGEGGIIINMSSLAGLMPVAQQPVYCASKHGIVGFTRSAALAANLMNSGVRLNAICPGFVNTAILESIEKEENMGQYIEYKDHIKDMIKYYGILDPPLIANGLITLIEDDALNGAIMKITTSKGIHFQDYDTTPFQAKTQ
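20 nM HPGD preincubated 15 min at room temperature with compound in 50 mM Tris-HCl pH 8, 0.01% Tween 20. Started with 1 mM NAD+ and 30 uM prostaglandin E2; NADH fluorescence (360/450 nm) read 5 times over 30-s intervals, last minus first.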
12-hLO inh: qHTS Assay for Inhibitors of 12-hLO (12-human lipoxygenase) | Polyunsaturated fatty acid lipoxygenase ALOX12 (Homo sapiens), P18054 | purified 12-hLO, xylenol orange hydroperoxide absorbance | Potency, µM (highest dose often 57.1 µM), usual class: inhibitors | 150,000 tested, 0.12% active | AID 1452, 2008; also: nearly all actives have a fitted effect of over 55% in size
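Hydroperoxide output read as Fe(III)-xylenol orange absorbance, 573-to-405 nm ratio, after 30 min reaction with 40 uM arachidonic acid. Enzyme: 150 nM purified human 12hLO, 15 min compound preincubation; 25 mM Hepes pH 7.0, room temperature.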
Hits are given with their value; n = inactive; u = inconclusive; x = not tested or not shown; [ ] = another dose, or the depositor's remark. Unless noted, calls follow the shape of the dose curve; as a rule, active = well fitted curve in the direction sought with a large enough effect; inconclusive = small, poorly fitted or top-dose-only effect, or another doubt; inactive = no such curve, though single readings can be large; an effect the other way counts as inactive or inconclusive.

SMILES	IMPase cell inh	IMPase Li inh	ALOX15B inhib	PNC inhibitor	HPGD block	12-hLO inh
Cc1cc(-n2c(C)cc(C(=O)CSc3nnnn3-c3ccc(Cl)cc3)c2C)no1	n	n	x	-100	n	n
Cc1ccc(-c2n[nH]c(=S)n2/N=C/c2ccncc2)cc1	x	n	x	x	x	x
COc1cccc(C2CC(C(F)(F)F)n3ncc(C(=O)NC(C)(C)C)c3N2)c1 (configuration not stated)	n	n	n	n	n	n
Cc1cc(Nc2ccccc2)n(-c2ccccc2)n1	n	n	n	n	18µM	n
COc1ccc(C(C#N)c2ccc(=O)[nH]n2)cc1 (configuration not stated)	x	n	x	x	x	x
CC1=NOC(=O)/C1=C\c1ccc(-c2ccc(Br)cc2)o1	x	n	x	x	x	x
Cc1ccc(NC(=O)c2cc(NC(=O)C3CC=CCC3C(=O)O)ccc2N2CCOCC2)cc1Cl (configuration not stated)	n	n	n	n	n	n
CCCCc1nnc(NC(=O)CSc2nc(=O)cc(N)n2-c2cccc(C)c2)s1	n	n	n	-81	n	n
O=C(Nc1cccc(Cl)c1)N1CCN(Cc2ccccc2)CC1	u	n	n	-96	n	n
CCC(=S)/C=C1\Sc2ccc3ccccc3c2N1CCCS(=O)(=O)O	n	n	u	u	31.6µM	n
Cc1cc(C)n(C(=O)C(C)N2C(=O)c3ccccc3C2=O)n1 (configuration not stated)	n	n	n	n	n	n
COc1ccc(/C=C/C(=O)OCC(=O)NCc2ccco2)c(OC)c1	x	n	x	x	x	x
C/C(=N/NC(=O)c1cc(-c2ccc(Br)s2)[nH]n1)c1ccco1	x	n	x	x	x	x
CCCCc1ccc(NC(=O)C2CCCO2)cc1 (configuration not stated)	n	n	n	n	16µM	n
Cn1nnc2cc(C(=O)N3CCSCC3)ccc21	n	n	n	n	1.58µM	n
CCOC(=O)c1c(C)c(C(=O)NCC2CCCO2)c(C)n1CC (configuration not stated)	n	n	n	u	22µM	n
CCCCCCN1C=CC=C/C1=C/C=C(C#N)C#N	x	n	x	n	11µM	n
Cc1cc(C)nc(SCNC(=O)c2ccccc2)n1	n	n	x	n	14µM	n
CN(C)C(CNC(=O)CCCc1c[nH]c2ccccc12)c1ccco1 (configuration not stated)	n	n	n	n	n	n
CC[n+]1ccc(/C=C2\Sc3ccccc3N2CCCS(=O)(=O)[O-])c2ccccc21	x	n	x	x	x	x
COCCn1cnnc1SCC(=O)Nc1cccc(S(=O)(=O)N(C)c2ccccc2)c1	x	n	x	x	x	x
CC(NC(=O)C1CCCCC1)C(=O)NC1=NCCS1 (configuration not stated)	n	n	n	-112	n	n
O=C(CCCCCN1C(=O)c2cccc3cccc(c23)C1=O)NO	x	n	u	x	n	n[0.00818 µM]
CC1(C)CC(CC(=O)NNc2nc(-c3ccccc3)cs2)C(=O)O1 (configuration not stated)	x	n	x	-84	n	n
COc1ccc(Cc2nnc(SCC(=O)NCc3ccco3)o2)cc1	n[1.84 µM]	n	n[11.4 µM]	u	20µM	n
SMILES	IMPase cell inh	IMPase Li inh	ALOX15B inhib	PNC inhibitor	HPGD block	12-hLO inh
O=C(NCc1ccncc1)C(=O)N/N=C/c1ccccn1	x	n	x	x	x	x
C=CCn1c(SCC(=O)OCC)nc(C(F)(F)F)cc1=O	x	n	x	x	x	x
O=C(CSc1cccs1)NCCc1ccccc1	x	n	x	u	14µM	n
CCCC(=O)Nc1nc(C)c(C(C)=O)s1	x	8.9µM	x	x	x	x
CC(C)(C)NC(=O)C(c1ccsc1)N(CCc1ccccc1)C(=O)Cn1nnc2ccccc21 (configuration not stated)	n	n	n	-88.6	n	n
COc1ccc(CC(=O)NC(C)c2nnc(SCC(=O)Nc3cc(C)ccc3OC)n2C)cc1 (configuration not stated)	x	n	x	x	x	x
O=C(Nc1ccc(S(=O)(=O)N2CCc3ccccc3C2)cc1)C1CCCO1 (configuration not stated)	n	n	n	n	n	n
CC(=O)OCC1(C)CN(c2ccccc2)NC1=O (configuration not stated)	x	n	x	x	x	x
c1ccc(Sc2cnc3ccccc3n2)cc1	u	13µM	n	n	u	n
COC(=O)c1nc(N)sc1C	x	n	x	x	x	x
Cc1nn(-c2nc3ccccc3s2)c(C)c1Oc1ccccc1O	n	n	x	-100.0	u	n
CS/C(=N\S(=O)(=O)c1cccs1)NC(=O)CSc1nc2ccccc2s1	n	n	n	n	25.1µM	n
Cc1ccc2nc(SCC(=O)NCc3cccs3)c(C#N)cc2c1	u	13µM	n	n	n	n
Fc1ccc(NC(=S)NCCc2ccccc2)c(F)c1F	n	n	u	n	25µM	16µM
CCOC(=O)N1CCN(C(=O)CSc2ccc3nnc(-c4ccncc4)n3n2)CC1	x	n	x	x	x	x
CCC(C)OC(=O)c1cc(C)nc2c(Br)cc(Br)cc12 (configuration not stated)	n	u	x	-100.0	n	n
CC(O)COC(C)(C)C (configuration not stated)	x	n	n	x	n	n
Cc1c(CC(C)(C)C(=O)O)n(Cc2ccc(Cl)cc2)c2ccc(F)cc12	n	n	u	x	u	n
CCCc1cc(=O)[nH]c(SCC(=O)NC(=O)OCC)n1	n	n	n	u	n	n
COC(=O)c1ccc2c(c1)C(C)(C)C(/C=C/c1ccccc1O)=[N+]2C	n	n	15.8µM	n	u	14.1µM
S=C(NC1CCCCC1)N(CCc1ccccc1)CCc1ccccc1	n	x	x	n	x	n

Screening data as filed in PubChem.
